The source of these data is PMC11006913.

Changes are numbered by the printed parent chain.

What all share (test): PBM; 200 nM protein, PBS
What all share (settings): dsDNA, one strand shown

Assay [1] has as its target T1, SIX6 (Homo sapiens, UniProt O95475 114-200, L167I).
T1 sequence: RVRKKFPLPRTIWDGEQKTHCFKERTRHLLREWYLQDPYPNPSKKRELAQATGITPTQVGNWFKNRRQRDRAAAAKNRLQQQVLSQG

Assay [2] concerns the target T2, SIX6 (Homo sapiens, UniProt O95475 114-200, L143V).
T2 sequence: T1 sequence with L30V, I54L

In assay [3] the target is T3, SIX6 (Homo sapiens, UniProt O95475 114-200, H141N).
T3 sequence: T1 sequence with H28N, I54L

In assay [4] the target is T4, SIX6 (Homo sapiens, UniProt O95475 114-200, T165P).
T4 sequence: T1 sequence with T52P, I54L

In assay [5] the target is T5, SIX6 (Homo sapiens, UniProt O95475 114-200, L167M).
T5 sequence: T1 sequence with I54M

Assay [6] addresses T6, SIX6 (Homo sapiens, UniProt O95475 114-200, L143M).
T6 sequence: T1 sequence with L30M, I54L

The target of assay [7] is T7, SIX6 (Homo sapiens, UniProt O95475 114-200, L143I).
T7 sequence: T1 sequence with L30I, I54L

Assay [8] has as its target T8, SIX6 (Homo sapiens, UniProt O95475 114-200, T165G).
T8 sequence: T1 sequence with T52G, I54L

The target of assay [9] is T9, SIX6 (Homo sapiens, UniProt O95475 114-200, T139Q).
T9 sequence: T1 sequence with T26Q, I54L

Assay [10] has as its target T10, SIX6 (Homo sapiens, UniProt O95475 114-200, T165A).
T10 sequence: T1 sequence with T52A, I54L

Assay [11] has as its target T11, SIX6 (Homo sapiens, UniProt O95475 114-200, L167V).
T11 sequence: T1 sequence with I54V

Assay [12] has as its target T12, SIX6 (Homo sapiens, UniProt O95475 114-200).
T12 sequence: T1 sequence with I54L

Assay [13] concerns the target T13, SIX6 (Homo sapiens, UniProt O95475 114-200, T165I).
T13 sequence: T1 sequence with T52I, I54L

For the sequence ATGATACA, the binding signal was 11.3 upbm affinity estimate (log intensity, higher = more binding, comparable within an allelic series) in the assay with SIX6 [1]; 10.5 upbm affinity estimate (log intensity, higher = more binding, comparable within an allelic series) with SIX6 [2]; 11.3 upbm affinity estimate (log intensity, higher = more binding, comparable within an allelic series) with SIX6 [3]; 9.98 upbm affinity estimate (log intensity, higher = more binding, comparable within an allelic series) in the assay with SIX6 [4]; 10.8 upbm affinity estimate (log intensity, higher = more binding, comparable within an allelic series) in the assay with SIX6 [5]; 11.1 upbm affinity estimate (log intensity, higher = more binding, comparable within an allelic series) with SIX6 [6]. Moreover, the binding signal with SIX6 [7] is 10.5 upbm affinity estimate (log intensity, higher = more binding, comparable within an allelic series); with SIX6 [8], 11.3 upbm affinity estimate (log intensity, higher = more binding, comparable within an allelic series); in the assay with SIX6 [9], 11.2 upbm affinity estimate (log intensity, higher = more binding, comparable within an allelic series); with SIX6 [10] it was 11.2 upbm affinity estimate (log intensity, higher = more binding, comparable within an allelic series); in the assay with SIX6 [11], 11.1 upbm affinity estimate (log intensity, higher = more binding, comparable within an allelic series); with SIX6 [12], 11.1 upbm affinity estimate (log intensity, higher = more binding, comparable within an allelic series). In the assay with SIX6 [13], the binding signal was 11.1 upbm affinity estimate (log intensity, higher = more binding, comparable within an allelic series).
With CCATATCA, the binding signal is 11.1 upbm affinity estimate (log intensity, higher = more binding, comparable within an allelic series) with SIX6 [1]; 10.1 upbm affinity estimate (log intensity, higher = more binding, comparable within an allelic series) with SIX6 [2]; 11.1 upbm affinity estimate (log intensity, higher = more binding, comparable within an allelic series) with SIX6 [3]; 9.48 upbm affinity estimate (log intensity, higher = more binding, comparable within an allelic series) with SIX6 [4]; 10.4 upbm affinity estimate (log intensity, higher = more binding, comparable within an allelic series) with SIX6 [5]; 10.8 upbm affinity estimate (log intensity, higher = more binding, comparable within an allelic series) with SIX6 [6]. The binding signal was 10.2 upbm affinity estimate (log intensity, higher = more binding, comparable within an allelic series) with SIX6 [7]; 11.1 upbm affinity estimate (log intensity, higher = more binding, comparable within an allelic series) in the assay with SIX6 [8]; 11 upbm affinity estimate (log intensity, higher = more binding, comparable within an allelic series) in the assay with SIX6 [9]; 11 upbm affinity estimate (log intensity, higher = more binding, comparable within an allelic series) in the assay with SIX6 [10]; 10.8 upbm affinity estimate (log intensity, higher = more binding, comparable within an allelic series) in the assay with SIX6 [11]; 10.9 upbm affinity estimate (log intensity, higher = more binding, comparable within an allelic series) with SIX6 [12]. Moreover, in the assay with SIX6 [13], the binding signal was 10.8 upbm affinity estimate (log intensity, higher = more binding, comparable within an allelic series).
Take CGCAAGCG: the binding signal in the assay with SIX6 [1] is 8.99 upbm affinity estimate (log intensity, higher = more binding, comparable within an allelic series); in the assay with SIX6 [2] it was 9.04 upbm affinity estimate (log intensity, higher = more binding, comparable within an allelic series); in the assay with SIX6 [3], 8.99 upbm affinity estimate (log intensity, higher = more binding, comparable within an allelic series); with SIX6 [4], 9.04 upbm affinity estimate (log intensity, higher = more binding, comparable within an allelic series); in the assay with SIX6 [5], 9.02 upbm affinity estimate (log intensity, higher = more binding, comparable within an allelic series); with SIX6 [6], 9.01 upbm affinity estimate (log intensity, higher = more binding, comparable within an allelic series). Also, the binding signal was 9.04 upbm affinity estimate (log intensity, higher = more binding, comparable within an allelic series) with SIX6 [7]; 8.96 upbm affinity estimate (log intensity, higher = more binding, comparable within an allelic series) in the assay with SIX6 [8]; 9.04 upbm affinity estimate (log intensity, higher = more binding, comparable within an allelic series) with SIX6 [9]; 8.95 upbm affinity estimate (log intensity, higher = more binding, comparable within an allelic series) in the assay with SIX6 [10]; 8.92 upbm affinity estimate (log intensity, higher = more binding, comparable within an allelic series) in the assay with SIX6 [11]; 9.01 upbm affinity estimate (log intensity, higher = more binding, comparable within an allelic series) in the assay with SIX6 [12]. For the same sequence, the binding signal in the assay with SIX6 [13] was 8.97 upbm affinity estimate (log intensity, higher = more binding, comparable within an allelic series).
As to CAGCGTGC, the binding signal was 9.15 upbm affinity estimate (log intensity, higher = more binding, comparable within an allelic series) with SIX6 [1]; 9.01 upbm affinity estimate (log intensity, higher = more binding, comparable within an allelic series) with SIX6 [2]; 9.08 upbm affinity estimate (log intensity, higher = more binding, comparable within an allelic series) with SIX6 [3]; 9.06 upbm affinity estimate (log intensity, higher = more binding, comparable within an allelic series) with SIX6 [4]; 9.05 upbm affinity estimate (log intensity, higher = more binding, comparable within an allelic series) in the assay with SIX6 [5]; 9.23 upbm affinity estimate (log intensity, higher = more binding, comparable within an allelic series) with SIX6 [6]. The binding signal with SIX6 [7] is 9.08 upbm affinity estimate (log intensity, higher = more binding, comparable within an allelic series); in the assay with SIX6 [8], 9.19 upbm affinity estimate (log intensity, higher = more binding, comparable within an allelic series); with SIX6 [9], 9.15 upbm affinity estimate (log intensity, higher = more binding, comparable within an allelic series); in the assay with SIX6 [10], 9.11 upbm affinity estimate (log intensity, higher = more binding, comparable within an allelic series); with SIX6 [11] it was 9.05 upbm affinity estimate (log intensity, higher = more binding, comparable within an allelic series); in the assay with SIX6 [12], 9.14 upbm affinity estimate (log intensity, higher = more binding, comparable within an allelic series). In addition, in the assay with SIX6 [13], the binding signal is 9.05 upbm affinity estimate (log intensity, higher = more binding, comparable within an allelic series).
Consider ATATCATC, for which the binding signal was 11.3 upbm affinity estimate (log intensity, higher = more binding, comparable within an allelic series) in the assay with SIX6 [1]; 10.5 upbm affinity estimate (log intensity, higher = more binding, comparable within an allelic series) with SIX6 [2]; 11.2 upbm affinity estimate (log intensity, higher = more binding, comparable within an allelic series) in the assay with SIX6 [3]; 10 upbm affinity estimate (log intensity, higher = more binding, comparable within an allelic series) with SIX6 [4]; 10.8 upbm affinity estimate (log intensity, higher = more binding, comparable within an allelic series) in the assay with SIX6 [5]; 11.1 upbm affinity estimate (log intensity, higher = more binding, comparable within an allelic series) with SIX6 [6]. Further, the binding signal is 10.5 upbm affinity estimate (log intensity, higher = more binding, comparable within an allelic series) in the assay with SIX6 [7]; 11.3 upbm affinity estimate (log intensity, higher = more binding, comparable within an allelic series) with SIX6 [8]; 11.3 upbm affinity estimate (log intensity, higher = more binding, comparable within an allelic series) with SIX6 [9]; 11.2 upbm affinity estimate (log intensity, higher = more binding, comparable within an allelic series) with SIX6 [10]; 11 upbm affinity estimate (log intensity, higher = more binding, comparable within an allelic series) with SIX6 [11]; 11.1 upbm affinity estimate (log intensity, higher = more binding, comparable within an allelic series) with SIX6 [12]. For the same sequence, in the assay with SIX6 [13], the binding signal was 11.1 upbm affinity estimate (log intensity, higher = more binding, comparable within an allelic series).
In the case of GGCCGCCA, the binding signal in the assay with SIX6 [1] was 8.71 upbm affinity estimate (log intensity, higher = more binding, comparable within an allelic series); with SIX6 [2], 8.68 upbm affinity estimate (log intensity, higher = more binding, comparable within an allelic series); with SIX6 [3], 8.73 upbm affinity estimate (log intensity, higher = more binding, comparable within an allelic series); with SIX6 [4], 8.9 upbm affinity estimate (log intensity, higher = more binding, comparable within an allelic series); with SIX6 [5], 8.74 upbm affinity estimate (log intensity, higher = more binding, comparable within an allelic series); with SIX6 [6], 8.71 upbm affinity estimate (log intensity, higher = more binding, comparable within an allelic series). The binding signal was 8.7 upbm affinity estimate (log intensity, higher = more binding, comparable within an allelic series) with SIX6 [7]; 8.66 upbm affinity estimate (log intensity, higher = more binding, comparable within an allelic series) in the assay with SIX6 [8]; 8.63 upbm affinity estimate (log intensity, higher = more binding, comparable within an allelic series) with SIX6 [9]; 8.66 upbm affinity estimate (log intensity, higher = more binding, comparable within an allelic series) with SIX6 [10]; 8.8 upbm affinity estimate (log intensity, higher = more binding, comparable within an allelic series) with SIX6 [11]; 8.68 upbm affinity estimate (log intensity, higher = more binding, comparable within an allelic series) in the assay with SIX6 [12]. In addition, the binding signal with SIX6 [13] is 8.7 upbm affinity estimate (log intensity, higher = more binding, comparable within an allelic series).
